Molecules are shown by their SMILES. “And” between values parts separate entries of the source, which are not always exact repeats. Equal entries are not always repeated. A number with no mark means an inactive call.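 Rule for the calls: active = compounds whose GFP signal falls below 65% of the DMSO control level; inconclusive = fewer than 70 yeast cells counted in the well; inactive = the rest.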

This assay in a line: TOR branch reporter RPL19A-GFP response – cell-based, S. cerevisiae, third cherry pick, flow cytometry, confirmation (AID 504336).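 Note: median GFP fluorescence of all gated yeast cells by flow cytometry; ratio of well median fluorescence to plate mean of DMSO wells with DMSO = 100%.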 As to conditions: S. cerevisiae RPL19A-GFP strain, 3 h, at 10 µM, active compounds read low.
Take `Cc1cc(C)c2ccc(N)nc2c1O`: the GFP response relative to DMSO was 101%.
Next, `CNc1nc(N)c([N+](=O)[O-])c(Nc2ccccc2OC)n1`: 103%; `Oc1ccc(F)c2cccnc12`: 101%.
For the compound `CC(=O)C(Cl)C(=O)Nc1ccccc1` (centres undefined), the GFP response relative to DMSO was 98.8%.
In the case of `Cc1ccc2c(Cl)cc(Cl)c(OCC(=O)O)c2n1` it was 104%.
Take `CSc1nc(Nc2ccc(Cl)cc2)c(C#N)c(=O)[nH]1`: the GFP response relative to DMSO was 98.3%.
In the case of `CCC(C)Nc1nc(N)c([N+](=O)[O-])c(Nc2ccccc2OC)n1` (centres undefined) it was 105%.
`COCC(C)NC(=O)CCS(=O)(=O)c1nc(-c2ccc(OC)cc2)cc(C(F)(F)F)n1` (centres undefined): the GFP response relative to DMSO was 98.3% and 102%.
`C/C(=N\NC(=O)c1ccccc1)c1ccccc1F`: the GFP response relative to DMSO was 98.3%.
In the case of `NC(=O)c1ccnc2c(O)cccc12`, the GFP response relative to DMSO is 98.8%.
As to `Cc1nc(Nc2ccc(Cl)cc2)c(C#N)c(=O)[nH]1`, the GFP response relative to DMSO was 102%.
In the case of `Cc1cccc(N/C=C/C(=O)c2ccc(Cl)cc2)c1`, the GFP response relative to DMSO was 99.6%.
Consider `Cc1ccc(C(=O)Nc2nc(-c3ccccn3)cs2)o1`, for which the GFP response relative to DMSO was 99.3%.
In the case of `CC(=O)C(CC(=O)N1CCCC1)C(=O)Nc1ccc(Cl)cc1` (centres undefined) it was 102%.
As for `COc1cccc(N/C(C)=C/C(=O)c2ccc(Br)cc2)c1`, the GFP response relative to DMSO is 101%.
With `CCCOCc1ccc(O)c2ncccc12`, the GFP response relative to DMSO is 101%.
In the case of `Nc1cc(C(=O)O)c(N)c2c1C(=O)c1ccccc1C2=O` it was 98.5%; in that of `Brc1ccc2ncnc(NCc3ccccc3)c2c1`, 102%.
In the case of `COc1cccc(NC(=O)CC(C)=O)c1` it was 99.1%.
In the case of `CCN(CC)c1ncnc2ccc(Br)cc12` it was 98%; in that of `C=CCNc1ncnc2ccc(Br)cc12`, 99.3%.
Regarding `C[n+]1cccc2cccc([O-])c21`, the GFP response relative to DMSO is 98.3%.
`CCCC(=O)Nn1cnc2c(c1=O)C1(CCCCC1)Cc1ccccc1-2`: the GFP response relative to DMSO is 103%.
In the case of `CCC(C)Nc1nc(N)c([N+](=O)[O-])c(Nc2cc(OC)ccc2OC)n1` (centres undefined) it was 96.5%.
In the case of `Cc1nc(Nc2ccc(Br)cc2Br)c([N+](=O)[O-])c(=O)[nH]1` it was 100%; in that of `COc1ccc(OC)c2c(=O)cc(C(=O)O)[nH]c12`, 92.3%; in that of `CS(=O)(=O)Oc1ccc(Br)c2cccnc12`, 99.3%.
In the case of `Nc1nc(NCCOCCO)nc(Nc2cccc(F)c2)c1[N+](=O)[O-]` it was 102%; in that of `C=CCNc1nc(N)c([N+](=O)[O-])c(Nc2cccc(Cl)c2)n1`, 104%.
With `O=C(O)c1ccc(C=NNC(=O)c2cccc3ccccc23)cc1`, the GFP response relative to DMSO is 97.2%.
For the compound `CC(=O)CC(=O)Nc1ccc(C(N)=O)cc1`, the GFP response relative to DMSO is 100%.
Consider `COCCCNc1nc(N)c([N+](=O)[O-])c(Nc2ccccc2OC)n1`, for which the GFP response relative to DMSO was 99.1%.
In the case of `Cc1cc(C)c(NC(=O)CC(=O)c2ccccc2)c(Cl)c1` it was 97.8%; in that of `O=C1c2ccccc2C(=O)c2c1cccc2N(CCO)CCO`, 99.8%; in that of `CCc1c(C)nc2c(OC)cccc2c1Cl`, 102%.
With `COc1ccc(NC(=O)O/N=C2/CCCc3ccc(OC)cc32)cc1`, the GFP response relative to DMSO was 104%.
Next, `COc1ccc(OC)c(Nc2nc(NCCC(C)C)nc(N)c2[N+](=O)[O-])c1`: 103%; `C/C(=C\C(=O)c1ccccc1)Nc1cccc(O)c1`: 98%; `CC(=O)Nn1cnc2c(c1=O)C1(CCCC1)Cc1ccccc1-2`: 99.3%.

For the origin of these results see PubChem BioAssay AID504336 (NMMLSC, 2011).
